Our source for the growth inhibition, inhibition and outcome values is PubChem BioAssay.

A short description of assay [1]: antimalarial activity against Dd2 strain (AID 2302;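 active means growth inhibition above 50% at the single 2 µM test dose, taken to imply half-maximal potency below 2 µM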;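 further: 0% = DMSO untreated growth and 100% = chloroquine plus artemisinin killed control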). As to conditions: P. falciparum Dd2 in RBCs, LDH growth readout, 72 h; at 2 µM; stronger effect = higher value.
Assay [2] is described as follows: human hepatoma cell viability loss – ATP luminescence, cytotoxicity control for P. falciparum antimalarial project, primary screen (AID 2303;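 active means inhibition above 50%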;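 further: 0% = DMSO wells and 100% = digitonin-killed cells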). As to conditions: HepG2 viability, 24-48 h, at 10 µM, stronger effect = higher value.
Assay [3] deals with L-lactate dehydrogenase (Plasmodium falciparum (isolate CDC / Honduras)) (UniProt Q27743). The assay is described as follows: PfLDH activity inhibition – cell lysate, 3D7 strain, counter-screen for P. falciparum growth inhibition project (AID 2304).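 Further: 0% = vehicle and 100% = reference inhibitor.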 As to conditions: P. falciparum 3D7 crude extract, LDH APAD/NBT absorbance; at 2 µM; stronger effect = higher value. Background: A counterscreen serves to expose hits that act by an unwanted route or on another target.
Chain of L-lactate dehydrogenase (Plasmodium falciparum (isolate CDC / Honduras)) (Q27743 whole entry, looked up): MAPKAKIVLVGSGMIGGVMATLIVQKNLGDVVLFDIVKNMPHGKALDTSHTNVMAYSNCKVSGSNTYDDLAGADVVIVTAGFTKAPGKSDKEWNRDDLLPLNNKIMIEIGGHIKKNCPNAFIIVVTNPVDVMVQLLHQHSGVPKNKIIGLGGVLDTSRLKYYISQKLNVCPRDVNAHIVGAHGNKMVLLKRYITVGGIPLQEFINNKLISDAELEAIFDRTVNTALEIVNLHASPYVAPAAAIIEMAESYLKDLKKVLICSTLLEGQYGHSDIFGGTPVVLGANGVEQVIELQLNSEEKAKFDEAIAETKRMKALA

Assay [4] in a line: inhibition of 3D7 malaria parasite growth – strain 3D7 (AID 2306).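 Further: 0% = DMSO wells and 100% = chloroquine plus artemisinin control wells.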 Particulars: P. falciparum 3D7 erythrocytic growth, LDH absorbance, 72 h; at 2 µM; stronger effect = higher value.
For assay [5], the target named is Calcium-dependent protein kinase 1 (Plasmodium falciparum (isolate 3D7)) (UniProt P62344). Put plainly: PfCDPK1 kinase inhibitors, biochemical, TCAMS library (AID 1159585; cut-off not given, nearly all actives have IC50 up to about 0.98 µM;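 further: inhibitors leave more ATP so luminescence rises with inhibition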). Particulars: recombinant PfCDPK1, Kinase-Glo ATP depletion luminescence.
Chain of Calcium-dependent protein kinase 1 (Plasmodium falciparum (isolate 3D7)) (P62344 whole entry, looked up): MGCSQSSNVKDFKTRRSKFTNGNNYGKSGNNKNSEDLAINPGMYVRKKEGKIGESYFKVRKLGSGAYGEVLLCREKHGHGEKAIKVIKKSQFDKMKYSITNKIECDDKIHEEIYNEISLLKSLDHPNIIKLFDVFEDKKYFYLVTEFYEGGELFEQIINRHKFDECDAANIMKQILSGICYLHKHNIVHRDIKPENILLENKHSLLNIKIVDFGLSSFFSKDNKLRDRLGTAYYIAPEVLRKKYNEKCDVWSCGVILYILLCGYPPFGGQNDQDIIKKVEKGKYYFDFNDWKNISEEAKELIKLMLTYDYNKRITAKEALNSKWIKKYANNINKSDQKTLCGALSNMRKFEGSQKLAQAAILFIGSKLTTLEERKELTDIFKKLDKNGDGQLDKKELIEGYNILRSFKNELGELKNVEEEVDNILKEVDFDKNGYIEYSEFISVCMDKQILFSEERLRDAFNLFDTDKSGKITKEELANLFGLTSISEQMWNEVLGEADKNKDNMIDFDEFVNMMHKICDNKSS
Assay [6] concerns the target Plasmodium falciparum protein kinase 6 (PK6, PF3D7_1337100) (UniProt Q8IDW1). The assay is described as follows: PfPK6 kinase inhibitors, biochemical, TCAMS library (AID 1159586). Particulars: recombinant PfPK6, Kinase-Glo ATP depletion luminescence.
Assay [7] addresses Protein kinase 7 (PK7), Plasmodium falciparum 3D7 (PF3D7_0213400) (UniProt Q7YTF7). The assay is described as follows: inhibition of Plasmodium PK7 catalytic activity – biochemical, TCAMS antimalarial set, Kinase-Glo luminescence (AID 1159587). Particulars: recombinant PfPK7, Kinase-Glo ATP depletion luminescence.
Assay [8] addresses Calcium-dependent protein kinase 4 (Plasmodium falciparum (isolate 3D7)) (UniProt Q8IBS5). Put plainly: PfCDPK4 kinase inhibitors, biochemical, TCAMS library (AID 1159588; cut-off not given, nearly all actives have IC50 up to about 0.91 µM). Particulars: recombinant PfCDPK4, Kinase-Glo ATP depletion luminescence. In general terms: Kinase-Glo reads ATP consumption through a luciferase reaction.

A number with no mark means an inactive call. For some of these results: Entries with a potency or affinity are not part of this list. Calls of active or inactive are those of the source. Unless noted, how the calls were made is not given here.

Chain of Plasmodium falciparum protein kinase 6 (PK6, PF3D7_1337100) (Q8IDW1 1-305): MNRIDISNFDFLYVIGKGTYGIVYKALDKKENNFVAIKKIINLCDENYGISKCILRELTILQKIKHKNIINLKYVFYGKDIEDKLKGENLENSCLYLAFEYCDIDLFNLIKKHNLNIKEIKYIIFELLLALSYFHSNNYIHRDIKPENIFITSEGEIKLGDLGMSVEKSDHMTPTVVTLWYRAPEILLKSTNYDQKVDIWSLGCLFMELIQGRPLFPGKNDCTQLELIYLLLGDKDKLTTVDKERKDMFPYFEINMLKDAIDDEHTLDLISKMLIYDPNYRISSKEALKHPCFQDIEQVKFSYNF
Chain of Calcium-dependent protein kinase 4 (Plasmodium falciparum (isolate 3D7)) (Q8IBS5 whole entry, looked up): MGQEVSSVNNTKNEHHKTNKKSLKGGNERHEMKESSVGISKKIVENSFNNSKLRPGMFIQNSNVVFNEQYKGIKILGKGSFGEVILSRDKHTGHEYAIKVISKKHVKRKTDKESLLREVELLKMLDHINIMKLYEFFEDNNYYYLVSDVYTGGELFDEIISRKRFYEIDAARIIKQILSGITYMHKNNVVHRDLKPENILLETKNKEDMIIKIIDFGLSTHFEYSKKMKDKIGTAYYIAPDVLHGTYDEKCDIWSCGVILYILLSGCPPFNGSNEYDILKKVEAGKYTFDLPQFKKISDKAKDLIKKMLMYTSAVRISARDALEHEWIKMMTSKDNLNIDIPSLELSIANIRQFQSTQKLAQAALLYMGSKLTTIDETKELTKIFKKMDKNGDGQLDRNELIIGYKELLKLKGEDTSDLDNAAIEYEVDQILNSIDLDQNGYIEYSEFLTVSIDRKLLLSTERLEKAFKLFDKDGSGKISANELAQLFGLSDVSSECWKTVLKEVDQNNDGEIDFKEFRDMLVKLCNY
Chain of Protein kinase 7 (PK7), Plasmodium falciparum 3D7 (PF3D7_0213400) (Q7YTF7 1-343): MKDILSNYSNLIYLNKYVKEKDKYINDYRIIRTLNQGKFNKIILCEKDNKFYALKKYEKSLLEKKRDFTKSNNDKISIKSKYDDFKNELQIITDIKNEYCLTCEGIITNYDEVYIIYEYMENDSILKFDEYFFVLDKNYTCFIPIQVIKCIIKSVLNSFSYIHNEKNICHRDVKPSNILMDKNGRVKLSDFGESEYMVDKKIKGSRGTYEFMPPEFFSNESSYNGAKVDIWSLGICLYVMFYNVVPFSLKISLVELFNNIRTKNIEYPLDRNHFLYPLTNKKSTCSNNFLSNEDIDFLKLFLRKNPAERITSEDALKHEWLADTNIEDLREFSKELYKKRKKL

Consider `O=C(/C=C/c1ccc(I)cc1)NCCCCCN1CCC(c2c[nH]c3ccc(O)cc23)CC1`, for which the figures for the growth inhibition in assay [1] and in assay [4] were 1% and 97% (active), respectively. Moreover, the inhibition – broadly, the change of the read-out against control, counted positive when it falls – is 14% in assay [2] and 2% in assay [3]. The result in assay [5], in assay [6], in assay [7] and in assay [8] was inactive.
As to `COc1cc(C(=O)N2COCC(CCCN3CCC(N4CCCC4)CC3)(c3ccc(Cl)c(Cl)c3)C2)cc(OC)c1OC` (stereo not given), the figures for the growth inhibition in assay [1] and in assay [4] were 70% (active) and 95% (active), respectively. Besides, the inhibition was 5% in assay [2] and -1% in assay [3]. The result in assay [5], in assay [6], in assay [7] and in assay [8] was inactive.
With `CNc1ccc(CNCc2ccc(-c3ccc(-c4nc5ccc(F)cc5[nH]4)cc3)cc2)cc1`, the growth inhibition in assay [1] was 95% (active); in assay [4], 101% (active). Moreover, the values for the inhibition in assay [2] and in assay [3] were 38% and -5%, respectively. The result in assay [5], in assay [6], in assay [7] and in assay [8] was inactive.
`CCc1ccc(N2C(N)=NC(N)=NC2(C)C)cc1`: the growth inhibition in assay [1] is -1%; in assay [4], 94% (active). In addition, the inhibition in assay [2] was 51% (active); in assay [3] it was -2%. In addition, the result in assay [5], in assay [6], in assay [7] and in assay [8] was inactive.
For the molecule `Fc1ccc2nc(-c3cccc(-c4cccc(CNCc5cnn(-c6ccccc6)n5)c4)c3)[nH]c2c1`, the growth inhibition is 57% (active) in assay [1] and 91% (active) in assay [4]. In addition, the inhibition in assay [2] is 18%; in assay [3] it was 4%. In addition, the result in assay [5], in assay [6], in assay [7] and in assay [8] was inactive.
For `CCCNCc1ccc(-c2ccc(CN(CCOC)C(=O)c3ccccc3)cc2)nc1`, the growth inhibition was 25% in assay [1] and 94% (active) in assay [4]. Further, the inhibition is 16% in assay [2] and -7% in assay [3]. The outcome in assay [5], in assay [6], in assay [7] and in assay [8] was inactive.
In the case of `c1cc(-c2ccc(CNC3CCOCC3)cc2)cc(-c2nc3ccccc3[nH]2)c1`, the growth inhibition in assay [1] and in assay [4] was 100% (active) in each case. In addition, the inhibition in assay [2] was 30%; in assay [3], 3%. Besides, the result in assay [5], in assay [6], in assay [7] and in assay [8] was inactive.
For the molecule `OC(CNc1ccnc(Nc2cccc(Cl)c2)n1)c1cccc(F)c1` (stereo not given), the growth inhibition is 29% in assay [1] and 90% (active) in assay [4]. The values for the inhibition in assay [2] and in assay [3] were 16% and 3%, respectively. In addition, the outcome in assay [5], in assay [6], in assay [7] and in assay [8] was inactive.
Turning to `COc1ccc(CN2CCCC(OC(c3ccc(F)cc3)c3ccc(F)cc3)C2)c(O)c1` (stereo not given), the growth inhibition is 99% (active) in assay [1] and 100% (active) in assay [4]. Further, the inhibition in assay [2] is 16%; in assay [3], 0%. Moreover, the result in assay [5], in assay [6], in assay [7] and in assay [8] was inactive.
`CC[C@H](N=C(Nc1ccc(C#N)cc1O)Nc1cccc(Cl)c1Cl)c1ccccc1`: the results for the growth inhibition in assay [1] and in assay [4] were 71% (active) and 91% (active), respectively. Also, the inhibition in assay [2] is -2%; in assay [3] it was -1%. In addition, the result in assay [5], in assay [6], in assay [7] and in assay [8] was inactive.
`O=C(NC1CCN(Cc2ccccc2)CC1)c1cc(-c2ccncc2)nc2ccc(Cl)cc12`: the growth inhibition in assay [1] is 27%; in assay [4], 97% (active). Also, the inhibition in assay [2] is 17%; in assay [3] it was 0%. Besides, the result in assay [5], in assay [6], in assay [7] and in assay [8] was inactive.
On to `CC(CCc1ccccc1)NCC(O)c1ccc2c3c(cccc13)S(=O)(=O)N2C` (stereo not given), for which the growth inhibition in assay [1] and in assay [4] was 99% (active) each time. Further, the inhibition is 16% in assay [2] and 3% in assay [3]. Besides, the result in assay [5], in assay [6], in assay [7] and in assay [8] was inactive.
In the case of `Cc1cnc(CS(=O)c2nc3ccc(C(F)(F)F)cc3[nH]2)cc1OCc1ccccc1` (stereo not given), the growth inhibition was 76% (active) in assay [1] and 93% (active) in assay [4]. Also, the inhibition in assay [2] was -7%; in assay [3], -2%. Also, the outcome in assay [5], in assay [6], in assay [7] and in assay [8] was inactive.
In the case of `COc1cc(C(=O)N2CCOC(CCN3CCC(c4ccc(Cl)cc4)CC3)(c3ccc(Cl)c(Cl)c3)C2)cc(OC)c1OC` (stereo not given), the growth inhibition in assay [1] was 80% (active); in assay [4] it was 91% (active). For the same molecule, the inhibition in assay [2] was 44%; in assay [3], 6%. The outcome in assay [5], in assay [6], in assay [7] and in assay [8] was inactive.
For `CCn1c(CN2CCC(C)CC2)nc2cc(NC(=O)c3cccs3)ccc21`, the growth inhibition was 95% (active) in assay [1] and 91% (active) in assay [4]. Further, the inhibition is 40% in assay [2] and 1% in assay [3]. The outcome in assay [5], in assay [6], in assay [7] and in assay [8] was inactive.
As to `c1ccc(-c2cc(NCc3cccc4ccccc34)c3[nH]ncc3n2)cc1`, the values for the growth inhibition in assay [1] and in assay [4] were 5% and 93% (active), respectively. Also, the inhibition was 7% in assay [2] and -8% in assay [3]. Moreover, the result in assay [5], in assay [6], in assay [7] and in assay [8] was inactive.
Regarding `Cc1cccc(-c2nn(-c3ccccc3)c3[nH]c(=O)c(CNC4CCCC4)cc23)c1`, the values for the growth inhibition in assay [1] and in assay [4] were 97% (active) and 98% (active), respectively. Moreover, the inhibition in assay [2] is 18%; in assay [3] it was -2%. The outcome in assay [5], in assay [6], in assay [7] and in assay [8] was inactive.
On to `CC(=O)Nc1ccc(S(=O)(=O)N(Cc2cccc(Oc3ccccc3)c2)C2CCN(C/C=C(\C)CCC=C(C)C)CC2)cc1`, for which the growth inhibition in assay [1] was 99% (active); in assay [4] it was 100% (active). In addition, the inhibition in assay [2] was 22%; in assay [3], 0%. Also, the result in assay [5], in assay [6], in assay [7] and in assay [8] was inactive.
Take `O=C(NCCN1CCOCC1)c1csc(C2CCCN(C(=O)c3ccc(O)c(-c4cc(Cl)cc(Cl)c4)c3)C2)n1` (stereo not given): the growth inhibition in assay [1] is 50% (active); in assay [4], 97% (active). Further, the inhibition in assay [2] is 12%; in assay [3] it was 6%. The outcome in assay [5], in assay [6], in assay [7] and in assay [8] was inactive.
For the molecule `CCc1ccc(NC(=O)c2ccc(CN3CCCN(Cc4ccc(C)s4)CC3)cc2)cc1`, the growth inhibition in assay [1] was -2%; in assay [4], 87% (active). The inhibition in assay [2] was 48%; in assay [3], -2%. Also, the result in assay [5], in assay [6], in assay [7] and in assay [8] was inactive.
